# Assay results: PubChem BioAssay AID1030 (National Center for Advancing Translational Sciences (NCATS), 2008)
# Screen size: about 220,000 compounds; about 16,000 (7.3%) were called active. Not shown: some 25% with an inconclusive outcome. The sample holds actives, similar compounds and a random draw of the others, so the mix is not that of the screen. Calls come from the whole dose curve; as a rule, active = well fitted inhibition curve with a large enough effect (not every such curve was filed as active); inconclusive = small, poorly fitted or top-dose-only effect, or another doubt; inactive = no such curve, though single readings can be large or run the other way.
# Biological target: Aldehyde dehydrogenase 1A1 (Homo sapiens) (UniProt P00352)
# Assay: qHTS Assay for Inhibitors of Aldehyde Dehydrogenase 1 (ALDH1A1);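 for activity, negative = inhibition: plate controls were no enzyme wells and a reference inhibitor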
# Details: Purified ALDH1A1, NADH fluorescence, propionaldehyde substrate; series mostly up to 75.3 µM; activity, negative = inhibition: at the top concentration
# Potency is the fitted concentration of half-maximal effect.
# Sequence of Aldehyde dehydrogenase 1A1 (Homo sapiens) (P00352 whole entry, looked up): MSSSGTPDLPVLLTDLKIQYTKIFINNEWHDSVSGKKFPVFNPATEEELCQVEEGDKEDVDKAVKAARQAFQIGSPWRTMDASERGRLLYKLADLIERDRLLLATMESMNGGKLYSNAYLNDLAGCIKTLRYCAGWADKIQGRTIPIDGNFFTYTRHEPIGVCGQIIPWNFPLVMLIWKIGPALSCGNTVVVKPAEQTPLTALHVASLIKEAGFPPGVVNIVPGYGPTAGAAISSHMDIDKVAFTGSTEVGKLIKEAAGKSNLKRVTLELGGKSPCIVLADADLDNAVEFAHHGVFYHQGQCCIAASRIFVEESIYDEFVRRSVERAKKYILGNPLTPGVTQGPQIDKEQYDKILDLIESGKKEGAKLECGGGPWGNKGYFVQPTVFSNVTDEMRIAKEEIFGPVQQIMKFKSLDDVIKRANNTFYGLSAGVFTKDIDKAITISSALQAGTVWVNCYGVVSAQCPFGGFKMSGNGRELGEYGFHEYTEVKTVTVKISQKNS
Compound,"activity, negative = inhibition",Potency
Cc1nc(S(=O)(=O)c2ccc(Br)cc2)nc2c1CCC2,-3.44% (inactive),–
Cc1cc(C(F)(F)F)c(C#N)c(SCC(=O)NC2CC2)n1,10.4% (inactive),–
Cc1ccc(CN(C)CC(=O)Nc2cccc([N+](=O)[O-])c2)o1,-12.7% (inactive),–
CCCN1CCN(CCCNC(=O)CN2C(=O)COc3ccccc32)CC1,-0.825% (inactive),–
NC(N)=NCCCc1cn(CC(=O)N2CCNCC2)nn1,0.974% (inactive),–
C=CCn1c(COc2ccccc2)nnc1SCC(=O)NCC(=O)OCC,8.67% (inactive),–
C=CCC(C(=O)c1ccccc1)[N+](C)(C)CC=C (centres undefined),5.4% (inactive),–
Cc1ccc2c(Cl)c(C(=O)Nc3nn[nH]n3)sc2c1,0.398% (inactive),–
COC(=O)C1=C(C)N(C)C(=S)NC1c1ccccc1 (centres undefined),7.15% (inactive),–
CC(C)(C)c1ccc(/C=C2\Oc3c(ccc(O)c3CN3CCN(CCO)CC3)C2=O)cc1,-12.5% (inactive),–
COc1ccc(F)cc1C(=O)C1CCCN(C(=O)CCc2ccccn2)C1 (centres undefined),-4.22% (inactive),–
O=Cc1c(Cl)cccc1Cl,–,14.1 µM (active)
O=C1c2ccccc2C(Nc2ccc3c(c2)OCCO3)N1Cc1ccco1 (centres undefined),–,7.08 µM (active)
Cc1cc(C)n(CCNC(=O)CC2C(=O)NCCN2Cc2ccc(C)o2)n1 (centres undefined),-0.0057% (inactive),–
Cc1cc(C=O)c(C)n1-c1ccc(NC2CCCCC2)c([N+](=O)[O-])c1,–,5.62 µM (active)
CCn1c(CSc2ncccn2)nnc1SCC(=O)N1c2ccccc2CC1C (centres undefined),–,25.1 µM (active)
CC1=C(C(=O)N(C)C)C(c2ccccc2OC(F)F)NC(=O)N1 (centres undefined),0.853% (inactive),–
CCOc1ccc(NC(=O)C2CCCN(C(=O)Nc3ccccc3)C2)cc1 (centres undefined),5.91% (inactive),–
CC1=NCCN1S(=O)(=O)c1cccc([N+](=O)[O-])c1,8.77% (inactive),–
CCOC(=O)N1CCN(C(=O)CSc2nc(C)nc3c2c(=O)n(C)c(=O)n3C)CC1,1.21% (inactive),–
Cc1ccc(-c2noc(CN3CCN(Cc4ccccc4)CC3)n2)cc1,–,28.2 µM (active)
O=C1N=C(N2CCOCC2)S/C1=C\C=C/c1ccccc1,0.576% (inactive),–
COC(=O)CSC1=C(C#N)C(c2ccccc2OC)C(C(=O)OC)C(=O)N1 (centres undefined),5.25% (inactive),–

Compound,"activity, negative = inhibition",Potency
Cc1cc(NC(=O)CSc2nnc(Nc3ccccc3F)s2)no1,16.2% (inactive),–
CNS(=O)(=O)c1ccc(N2CCCC2=O)c([N+](=O)[O-])c1,7.94% (inactive),–
CC(NC(=O)COC(=O)c1ccc2c(c1)OCO2)c1ccccc1 (centres undefined),-4.82% (inactive),–
CC1(C)Cc2cccc(OCC(N)=O)c2O1,14.2% (inactive),–
CCOC(=O)c1c(-c2ccccc2)csc1NC(=S)NC(=O)c1ccccc1,-3.67% (inactive),–
COC(=O)c1cc(Cl)c(NC(=O)c2ccco2)cc1OC,-8.38% (inactive),–
O=C(NNS(=O)(=O)c1ccc(F)cc1)c1cnccn1,2.86% (inactive),–
CCCCCC1CCC(c2nnc(SCC(C)=O)o2)CC1 (centres undefined),-4.68% (inactive),–
Cc1ccc(C(=O)N2CCN(S(=O)(=O)N3CCOCC3)CC2)cc1,4.89% (inactive),–
O=C(NNC(=O)C1CCN(c2ncccn2)CC1)c1ccccc1,5.47% (inactive),–
O=C(N/N=C/c1ccc(OCc2ccccc2)cc1)c1ccc(O)cc1,12.2% (inactive),–
COc1cc(OC)c(C2=NOC(C(=O)Nc3c(C)n(C)n(-c4ccccc4)c3=O)C2)cc1Cl (centres undefined),5.57% (inactive),–
COc1ccc(C2=CC(c3cccc(OC)c3)n3nnnc3N2)cc1 (centres undefined),3.52% (inactive),–
CCn1c(-c2ccncc2)n[nH]c1=S,1.16% (inactive),–
NC1CCN(O)C1=O (centres undefined),-6.54% (inactive),–
COC(=O)c1ccc2c(=O)n(CC3CCCO3)c(=S)[nH]c2c1 (centres undefined),–,1.78 µM (active)
O=C(CSc1nnc(-c2ccco2)n1-c1ccccc1)NCCc1ccccc1,1.44% (inactive),–
CCSC1=NCCN1C(=O)c1ccc(S(=O)(=O)N(CC)CC)cc1,-7.18% (inactive),–
FC(F)(F)c1cc(-c2ccco2)nc(N2CCOCC2)n1,0.194% (inactive),–
Cc1cc(C)c(S(=O)(=O)N2CCOCC2)cc1C,8.64% (inactive),–
Cc1nc2ccccc2n1CC(=O)N/N=C/c1cccnc1,7.97% (inactive),–
COC(=O)Cc1ccc(NC(=S)NCc2ccco2)cc1,4.15% (inactive),–
COc1ccccc1N1CCN(c2ccc([N+](=O)[O-])nc2)CC1,-3.73% (inactive),–

Compound,"activity, negative = inhibition",Potency
COc1ccc(/C=N\NC(=O)c2sc(N)nc2C)cc1OC,2.89% (inactive),–
O=C(O)c1ccccc1-c1ccccc1C(=O)Nc1nccs1,-6.84% (inactive),–
COc1ccc(S(=O)(=O)N2CCOCC2)cc1NC(=O)CSc1ncnc2ccccc12,1.11% (inactive),–
CC(C)(C)n1ncc2c(=O)n(Cc3ccc(Cl)cc3)cnc21,10.7% (inactive),–
COc1cccc(NC(=O)C(C)Oc2ccccc2)c1 (centres undefined),2.31% (inactive),–
CSc1nnc2c(n1)OC(c1cn(C)c3ccccc13)N(C(C)=O)c1ccccc1-2 (centres undefined),–,3.98 µM (active)
O=C(c1ccccn1)c1ncc(C(F)(F)F)cc1Cl,17.1% (inactive),–
CC(C)C1N=C2c3ccccc3N=C(SCC(=O)c3ccc(O)c(O)c3)N2C1=O (centres undefined),–,0.631 µM (active)
CCN(CC)P(=O)(/C(Cl)=C\Nc1c(C)n(C)n(-c2ccccc2)c1=O)N(CC)CC,–,17.8 µM (active)
C=CCN(C(=O)c1cc(C)cc(C)c1)C1(C(=O)Nc2ccccc2)CCN(C(C)C)CC1,7.62% (inactive),–
CCOc1ccc(NC(=O)c2cc(C)nc3ccccc23)cc1,0.296% (inactive),–
CCn1c(SCC(=O)Nc2nccs2)nnc1-c1ccco1,-1.17% (inactive),–
Cc1[nH]nc(SCC(=O)NCC(C)C)c1[N+](=O)[O-],-13.8% (inactive),–
O=C(Cn1cc(C(F)(F)F)ccc1=O)N/N=C/c1ccc(Cl)cc1Cl,2.83% (inactive),–
CCOc1cccc(-n2nnnc2-c2ccc(OC)cc2)c1,–,25.1 µM (active)
Cc1[nH]n(C)c(=O)c1N=Nc1ccc(S(C)(=O)=O)cc1,7.33% (inactive),–
CCC(=O)c1ccc(OCC(O)CN2CC(C)OC(C)C2)cc1 (centres undefined),-13.7% (inactive),–
COc1cc(CNCCN(C)C)ccc1OCc1c(F)cccc1Cl,1.84% (inactive),–
Cc1c(Cl)c([N+](=O)[O-])nn1CCCC(=O)NC(C)c1ccccc1 (centres undefined),-5.68% (inactive),–
O=C(Nn1cnnc1)c1ccc([N+](=O)[O-])cc1,-5.53% (inactive),–
C/C=C(\C)C(=O)NCCN1C2=NC[C@H](Cc3ccc(O)cc3)N2C[C@@H]1Cc1ccc(OC)cc1,5.48% (inactive),–
CNC(=O)c1[nH]cnc1C(=O)N[C@@H](CC(C)C)C(=O)OCc1ccccc1,4.76% (inactive),–
CCOC(=O)C1CCN(C(=O)c2ccccc2N(C)S(=O)(=O)c2ccccc2)CC1,5.9% (inactive),–
